Compound activity: PubChem BioAssay, National Center for Advancing Translational Sciences (NCATS)
G9a inh: inhibitors of human histone lysine methyltransferase G9a; Q96KQ7; G9a H3K9 monomethylation, AlphaScreen, 2 h; Potency, µM (doses to about 102 µM), for the others: top-dose activity, negative = inhibition, actives largely listed as inhibitors; 350,000 tested, 8.8% active; AID 504332; further: potency means the concentration at half of the fitted maximal effect; nearly all actives have a fitted effect of over 75% in size
Target sequence (Q96KQ7 913-1193 limits assumed): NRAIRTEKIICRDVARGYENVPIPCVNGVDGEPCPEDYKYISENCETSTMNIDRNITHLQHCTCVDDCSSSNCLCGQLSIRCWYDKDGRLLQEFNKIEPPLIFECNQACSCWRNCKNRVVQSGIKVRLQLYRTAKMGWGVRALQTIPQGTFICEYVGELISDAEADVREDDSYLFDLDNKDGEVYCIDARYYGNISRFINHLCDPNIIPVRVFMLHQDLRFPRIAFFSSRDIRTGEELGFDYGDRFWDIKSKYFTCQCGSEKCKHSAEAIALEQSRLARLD
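Methyltransferase reactions run at room temperature for 2 h (20 nM enzyme, 500 nM biotin-H3K9 peptide, 20 uM SAM) after a 15 min compound preincubation; product detected by AlphaScreen beads and anti-H3K9me1 antibody.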
Sfp inh: blocks B. subtilis Sfp PPTase activity | AID 1490 | 310,000 tested, 3.5% active | Biochemical Sfp PPTase activity, qHTS | Potency, µM, for the others: largest response in the series, negative = inhibition, most hits filed as inhibitors | Q9F4F7;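 further: the enzyme is Sfp with the accession as filed and its product quenches rhodamine fluorescence; potency means the concentration at half of the fitted maximal effect; 0% = enzyme reaction without inhibitor and -100% = no enzyme wells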
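Fluorescence-quenching assay with 15 nM Sfp, 5 uM rhodamine-CoA and 12.5 uM BHQ-2-labelled ybbR peptide in pH 7.6 Hepes/MgCl2 buffer. Enzyme was pre-incubated with compound for 15 min at room temperature. Rate was taken from the 30-min fluorescence change (525/598 nm).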
Tau fluor cs: counter-screen for tau fibril formation inhibitors; tau K18 P301L Alexa594 fluorescence, heparin fibrillization; Potency, µM (series often up to 57.7 µM), for inactives: at the highest dose activity change, negative = decrease; 280,000 tested, 0.93% active; AID 1463; further: potency means the concentration at half of the fitted maximal effect; nearly all actives have a fitted effect of over 55% in size
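Human tau K18 P301L (15 uM unlabeled, 0.24 uM Alexa 594-labeled) in 100 mM sodium acetate pH 7 with 20 uM heparin, 6 hr at 37 C. ThT 30 uM added, 1 hr ambient; Alexa 594 FP and total fluorescence read at 555/632 nm.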
Tau FP inhib: blocks human tau fibril formation measured by polarization | P10636 | AID 1468 | 280,000 tested, 0.39% active | Potency, µM (doses to about 57.7 µM), inactives show top-dose activity, negative = inhibition, hits mostly inhibitors | K18 P301L tau heparin fibrillization, Alexa594 FP, 6 h; further: potency means the concentration at half of the fitted maximal effect; nearly all actives have a fitted effect of over 55% in size
Target sequence (P10636 561-689 P618L limits assumed): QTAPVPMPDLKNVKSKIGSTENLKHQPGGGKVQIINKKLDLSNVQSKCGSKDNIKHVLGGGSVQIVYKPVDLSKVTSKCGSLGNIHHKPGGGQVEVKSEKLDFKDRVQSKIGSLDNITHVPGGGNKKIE
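Quantitative HTS format: compounds meet 15 uM recombinant K18 P301L tau and Alexa 594-tau tracer in 100 mM sodium acetate pH 7; 20 uM heparin triggers fibrillization at 37 C over 6 hr; FP gives the signal.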
Coupling enz: inhibits coupling enzyme system, counter-screen for aldolase hits; coupling enzyme system counterscreen, AmpLite Red fluorescence; activity change, negative = inhibition, % at 58.2 µM, hits read low; 290,000 tested, 0.67% active; in the data active means activity change below about -30%
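Coupling enzymes only (glyceraldehyde-3-phosphate) + compound, at 57.5 uM final, 10 min RT; add substrate/coupling/AmpLite Red mix, 20 min RT; fluorescence ex 525/em 598 nm. Actives flag coupling-system interference.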
Tau ThT inhib: inhibitors of human tau fibril formation, thioflavin T binding; 270,000 tested, 2.1% active; recombinant tau K18 P301L (four-repeat tau fragment), heparin-induced fibrillization, ThT fluorescence; P10636; Potency, µM (top dose mostly 57.4 µM), for inactives: at the highest dose activity, negative = inhibition, most hits filed as inhibitors; further: potency means the concentration at half of the fitted maximal effect; nearly all actives have a fitted effect of over 55% in size
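Recombinant human tau K18 fragment […] carrying P301L, 15 uM unlabeled plus 0.24 uM Alexa 594-labeled, was fibrillized with 20 uM heparin in 100 mM sodium acetate pH 7 for 6 hr at 37 C; 30 uM ThT fluorescence read after 1 hr.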
Starred values were filed as active, the others as inactive; [ ] = remark or other dose. An excerpt weighted towards active compounds, which were near 11% of everything screened. Unless noted, the call rests on the fitted dose curve; in most records, active means well fitted curve in the direction sought with a large enough effect; inconclusive means small, poorly fitted or top-dose-only effect, or another doubt; inactive means no such curve, though single readings can be large; an effect the other way counts as inactive or inconclusive. Unless noted, on the % scale 0 is the no-effect control and ±100 the full control effect.

Screening CN(C)c1ccc(/C=C2/NC(=O)NC2=O)cc1 returned G9a inh 14.0%[59 µM], Sfp inh 10.2%, Tau fluor cs -11.9%, Tau FP inhib 5.2%, Coupling enz -4.9 and Tau ThT inhib inconclusive.
O=[N+]([O-])c1ccccc1Nc1c2ccccc2nc2ccccc12 was read as G9a inh 8.8%, Sfp inh 21.8%, Tau fluor cs inconclusive, Tau FP inhib 5.0%, Coupling enz 0.8 and Tau ThT inhib -1.0%.
For Cc1ccc(CNC(=O)CCCOc2cc(=O)n(C)c3ccccc23)o1 the results were G9a inh inconclusive, Sfp inh 22.4µM*, Tau fluor cs -12.6%, Tau FP inhib -20.3%, Coupling enz 0.2 and Tau ThT inhib -20.3%.
`COc1ccc(C2C(O)C(c3c[nH]c4ccccc34)=NN2C(=O)CCl)cc1` (centres undefined) gave G9a inh inconclusive, Sfp inh -2.3% and Coupling enz 0.5.
For COCC(=O)Nc1nc(-c2ccc([N+](=O)[O-])cc2)cs1 the results were G9a inh -35.5%, Sfp inh -4.9%, Tau fluor cs -17.1%, Tau FP inhib -6.6%, Coupling enz 0.9 and Tau ThT inhib inconclusive.
O=C(O)c1cccc(-c2ccc3c(c2)OCO3)c1 was read as G9a inh -11.5%, Sfp inh 11.4% and Coupling enz 0.2.
COc1ccc(OC)c(/C=C2\SC(=S)N(NS(=O)(=O)c3ccccc3)C2=O)c1 was read as G9a inh -37.4%[12.7 µM], Sfp inh 1.4% and Coupling enz 11.0.
`O=C(CNCc1cccs1)Nc1ccc(S(=O)(=O)N2CCCCC2)cc1` gave G9a inh 10µM*, Sfp inh -19.2%, Tau fluor cs -10.9%, Tau FP inhib -5.4%, Coupling enz -0.3 and Tau ThT inhib -0.8%.
`c1csc(CNc2ccnc(-c3ccoc3)n2)c1` gave G9a inh -4.2%[0.501 µM], Sfp inh 79.4µM* and Coupling enz -2.6.
For CCN1CCN(C(c2cccc(OC)c2)c2c(O)cc(C)n(Cc3ccco3)c2=O)CC1 (centres undefined) the results were G9a inh inconclusive, Tau fluor cs -0.1%, Tau FP inhib inconclusive and Tau ThT inhib inconclusive.
Cc1cccc(-n2c(C)nc3cc(C(=O)NCc4ccc5c(c4)OCO5)ccc32)c1 was read as G9a inh 44.7µM*, Sfp inh -18.3%, Tau fluor cs 3.5%, Tau FP inhib 8.4%, Coupling enz 15.0 and Tau ThT inhib 3.0%.
Cn1c(C(=O)NCCN2CCN(Cc3ccccc3)CC2)cc2c(=O)n(C)c3ccccc3c21 was read as G9a inh 24.3%[59 µM], Sfp inh -8.3%, Tau fluor cs -4.1%, Tau FP inhib -0.5%, Coupling enz 0.6 and Tau ThT inhib -3.8%.
COc1ccc(-c2cc(-c3n[nH]c(=S)n3-c3ccccc3OC)[nH]n2)cc1 was read as G9a inh 1.78µM*, Sfp inh inconclusive, Tau fluor cs -16.5%, Tau FP inhib 9.2%, Coupling enz 3.5 and Tau ThT inhib inconclusive.
Cc1nccc(-c2cccc(NC(=O)Nc3ccc(Cl)cc3)c2)n1 was read as G9a inh 23.5%, Sfp inh 5.8%, Tau fluor cs inconclusive, Tau FP inhib inconclusive, Coupling enz -0.2 and Tau ThT inhib -5.2%.
`CCCCS(=O)(=O)/C=C\C1C2C=CC(C2)C1S(=O)(=O)CCCC` (centres undefined) gave G9a inh 15.7%, Sfp inh 13.7%, Tau fluor cs -1.8%, Tau FP inhib -7.8%, Coupling enz 3.9 and Tau ThT inhib -3.2%.
O=C1C[C@@H](c2ccccc2Cl)N1S(=O)(=O)c1ccccc1[N+](=O)[O-] was read as Sfp inh 8.3% and Coupling enz -2.9.
CCOC(=O)C1CCCN(c2oc(-c3ccc(F)cc3)nc2C#N)C1 (centres undefined) was read as G9a inh 15.8µM*, Sfp inh 4.7%, Tau fluor cs -20.3%, Tau FP inhib 0.3%, Coupling enz 0.3 and Tau ThT inhib -10.9%.
Screening Cc1nn(CCc2n[nH]c(=S)n2C2CCCCC2)c(C)c1Br returned G9a inh 2.51µM*, Sfp inh -13.4%, Tau fluor cs -17.2%, Tau FP inhib -3.5%, Coupling enz 4.3 and Tau ThT inhib -8.1%.
For COc1cc(OC)cc(C(=O)Nc2ccc3nc(N4CCC(C)CC4)cc(C)c3c2)c1 the results were G9a inh -20.0%[59 µM], Tau fluor cs 3.98µM*[quencher], Tau FP inhib inconclusive and Tau ThT inhib inconclusive.
COc1ccc(CCC(=O)NC2CC(=O)N(c3ccc(C)c(C)c3)C2)cc1 (centres undefined) was read as G9a inh -6.9%[59 µM], Tau fluor cs -5.1%, Tau FP inhib -6.5% and Tau ThT inhib -6.5%.
Screening O=C(NCc1ccncc1)c1ccccc1Nc1ccc(SC(F)F)cc1 returned G9a inh 44.7µM*, Sfp inh -1.1% and Coupling enz -1.1.
For O=C(O)c1cccc(Nc2ncnc3sccc23)c1 the results were G9a inh 39.8µM*, Sfp inh -16.1%, Tau fluor cs -5.6%, Tau FP inhib 1.1%, Coupling enz -5.3 and Tau ThT inhib -8.5%.
Cc1ccc(NS(=O)(=O)c2ccc(-c3csc(C)n3)s2)c(C)c1 was read as Sfp inh -28.4%, Tau fluor cs -19.5%, Tau FP inhib -14.6% and Coupling enz -0.6.
`CCOc1ccccc1CNC(=O)c1[nH]c2ccccc2c1Sc1ccccc1` gave G9a inh -33.9%[59 µM], Tau fluor cs -15.1%, Tau FP inhib -9.6% and Tau ThT inhib -8.4%.
